Reference: PubChem BioAssay (EPA / NIEHS)
Inconclusive results are not listed. Calls of active or inactive are those of the source. Rule for the calls, unless noted: active = hit-call score of the fitted dose curve at least 0.9, where 1 is the maximum; inconclusive = response in the unintended direction; inactive = score below 0.9.

Assays:
[1] = ATG_TCF_b_cat_CIS: Attagene CIS-FACTORIAL HepG2 Assay for human T-Cell-Factor with beta-catenin (TCF/b-cat) (AID 2282965; active = hit-call score of the fitted dose curve at least 0.9, where 1 is the maximum; inactive = score below 0.9); conditions: HepG2 TCF/beta-catenin cis-reporter transcription, actives raise or lower the signal
In short: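 HepG2 cells transiently transfected with cis-promoter-driven multiplexed reporter units; reporter mRNA measured 24 h after dosing by RT-PCR, FAM labelling, HpaI digestion and capillary electrophoresis. Bidirectional fitting relative to DMSO baseline.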

[2] = ATG_TAL_CIS: Attagene CIS-FACTORIAL HepG2 Assay for human TAL Basal Promoter (AID 2282966; active = hit-call score of the fitted dose curve at least 0.9, where 1 is the maximum; inactive = score below 0.9;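 note: background control endpoint measuring basal TAL promoter reporter mRNA not a specific factor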); conditions: HepG2 Attagene cis-factorial TAL promoter reporter; actives raise or lower the signal
In short: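 Endogenous transcription-factor activity is sensed in HepG2 cells through transfected cis-promoter reporter constructs. After 24 h dosing, reporter transcripts are quantified by RT-PCR and capillary electrophoresis. Gain or loss of signal is fitted relative to DMSO.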

[3] = ATG_TGFb_CIS: Attagene CIS-FACTORIAL HepG2 Assay for human Transforming Growth Factor (TGF) (AID 2282967; active = hit-call score of the fitted dose curve at least 0.9, where 1 is the maximum; inactive = score below 0.9); conditions: HepG2 Attagene CIS TGFb reporter, mRNA transcription; actives raise or lower the signal
In short: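 Endogenous TGFB1-linked transcription factor activity read as reporter mRNA via RT-PCR and capillary electrophoresis, 24 h after dosing transiently transfected HepG2 cells. Gain or loss of signal fitted relative to DMSO.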

[4] = biological target: Estrogen receptor (Homo sapiens) (UniProt P03372); experiment: ATG_ERa_TRANS: Attagene TRANS-FACTORIAL HepG2 Assay for human Estrogen Receptor alpha (ERa) (AID 2282970); conditions: HepG2 Attagene TRANS ERa GAL4 reporter, mRNA
In short: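 Transfected HepG2 cells carrying GAL4-UAS-driven reporter units were dosed for 24 hours. Total RNA was reverse-transcribed, reporter sequences PCR-amplified, FAM-labelled, HpaI-digested and resolved by capillary electrophoresis. Increases over DMSO control defined activity.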

[5] = biological target: X-box-binding protein 1 (Homo sapiens) (UniProt P17861); experiment: ATG_Xbp1_CIS: Attagene CIS-FACTORIAL HepG2 Assay for human X-box Binding Protein 1 (XBP1) (AID 2282972; active = hit-call score of the fitted dose curve at least 0.9, where 1 is the maximum; inactive = score below 0.9); conditions: HepG2 XBP1 cis-element reporter, Attagene multiplex; actives raise or lower the signal
In short: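 Reporter transcripts were quantified by RT-PCR with fluorescent primer extension and capillary electrophoresis after 24 h chemical exposure. Cells: transiently transfected HepG2 carrying cis-regulated reporter constructs; data fitted bidirectionally relative to DMSO.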

[6] = biological target: Oxysterols receptor LXR-alpha (Homo sapiens) (UniProt Q13133); experiment: ATG_LXRa_TRANS: Attagene TRANS-FACTORIAL HepG2 Assay for human Liver X Receptor alpha (LXRa) (AID 2282980); conditions: HepG2 Attagene TRANS reporter, LXRa transactivation
In short: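 Transient HepG2 transfectants, 24 h dosing, RT-PCR/CE mRNA reporter quantitation; gain-of-signal vs DMSO.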

[7] = biological target: Oxysterols receptor LXR-beta (Homo sapiens) (UniProt P55055); experiment: ATG_LXRb_TRANS: Attagene TRANS-FACTORIAL HepG2 Assay for human Liver X Receptor beta (LXRb) (AID 2282981); conditions: HepG2 Attagene TRANS GAL4-LXRb reporter, mRNA
In short: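 Readout: fluorescent reporter mRNA fragments resolved by capillary electrophoresis after RT-PCR. System: transiently transfected human HepG2, exogenous LXRb-Gal4 chimera driving GAL4-UAS reporter, 24 h dosing. Activity fitted upward against DMSO baseline.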

[8] = biological target: Hepatocyte nuclear factor 4-alpha (Homo sapiens) (UniProt P41235); experiment: ATG_HNF4a_TRANS: Attagene TRANS-FACTORIAL HepG2 Assay for human Hepatocyte Nuclear Factor 4 alpha (HNF4a) (AID 2282982); conditions: HepG2 HNF4a transactivation reporter, mRNA readout
In short: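 Transient MRTU transfection of HepG2, 24 h dosing. Readout: reporter mRNA via RT-PCR + capillary electrophoresis, fluorescence; activity fit upward relative to DMSO control.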

[9] = ATG_M_06_TRANS: Attagene TRANS-FACTORIAL HepG2 Assay for M06 Transcription Factor (Internal Marker) (AID 2282983); conditions: HepG2 Attagene TRANS M06 internal marker reporter
In short: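 Human liver HepG2 cells bearing transiently transfected chimeric NR-GAL4 reporter units were treated with chemicals for 24 h. Total RNA was reverse-transcribed, reporter sequences amplified and labelled, then quantified by capillary electrophoresis. Activity was fitted upward relative to DMSO.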

[10] = ATG_M_32_TRANS: Attagene TRANS-FACTORIAL HepG2 Assay for M32 Transcription Factor (Internal Marker) (AID 2282984); conditions: HepG2 Attagene TRANS M32 internal marker reporter
In short: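 Read-out: fluorescent reporter cDNA fragments resolved by capillary electrophoresis after RT-PCR of total RNA. Transfected HepG2 cells were exposed to chemical for 24 h. Activity scored in the positive direction relative to DMSO.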

[11] = biological target: Nuclear receptor subfamily 4 group A member 2 (Homo sapiens) (UniProt P43354); experiment: ATG_NURR1_TRANS: Attagene TRANS-FACTORIAL HepG2 Assay for human Nuclear Receptor Related Protein 1 (NURR1) (AID 2282985); conditions: HepG2 Attagene TRANS reporter, mRNA readout
In short: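 Read-out: reporter mRNA induction by RT-PCR plus capillary electrophoresis with fluorescence detection, after 24 h dosing of transfected HepG2 cells. Exogenous NR-Gal4 chimera activity drives GAL4-UAS reporter; activity fitted upward versus DMSO.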

[12] = biological target: Transcriptional activator Myb (Homo sapiens) (UniProt P10242); experiment: ATG_Myb_CIS: Attagene CIS-FACTORIAL HepG2 Assay for human Myeloblastosis (Myb) Proto-Oncogene Transcription Factor (AID 2282986; active = hit-call score of the fitted dose curve at least 0.9, where 1 is the maximum; inactive = score below 0.9); conditions: HepG2 Attagene CIS-FACTORIAL Myb reporter transcription; actives raise or lower the signal
In short: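 Fluorescence signals from capillary electrophoresis of RT-PCR-amplified reporter cDNA give the read-out. Cells: HepG2 transfected with multiple cis-regulated reporter units. Exposure lasts 24 hours; DMSO defines baseline for gain or loss of signal.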

[13] = biological target: Steroid hormone receptor ERR1 (Homo sapiens) (UniProt P11474); experiment: ATG_ERRa_TRANS: Attagene TRANS-FACTORIAL HepG2 Assay for human Estrogen-Related Receptor alpha (ERRa) (AID 2282971); conditions: HepG2 Attagene TRANS reporter, ERRa transactivation
In short: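 HepG2 cells were transiently transfected with multiple GAL4-UAS reporter units, then dosed with compound for 24 h. Total RNA was reverse-transcribed, reporter cDNA PCR-amplified and fluorescently labelled, and fragments resolved by capillary electrophoresis; induction was compared with DMSO.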

[14] = ATG_M_19_TRANS: Attagene TRANS-FACTORIAL HepG2 Assay for M19 Transcription Factor (Internal Marker) (AID 2282974); conditions: HepG2 Attagene TRANS-FACTORIAL M19 internal marker reporter
In short: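 Measured here: internal-marker reporter transcript from HepG2 cells transfected with MRTUs, harvested at 24 h. cDNA PCR products were 6-FAM labelled by primer extension, cut with HpaI for 2 h at 37 C, and resolved by CE.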

[15] = ATG_GAL4_TRANS: Attagene TRANS-FACTORIAL HepG2 Assay for GAL4 (Internal Marker) (AID 2282976); conditions: HepG2 Attagene TRANS GAL4 internal marker reporter
In short: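 Fluorescence from capillary electrophoresis of labelled RT-PCR products quantifies reporter mRNA induction after 24 h dosing of HepG2 cells carrying transfected GAL4-UAS reporter transcription units. Vehicle DMSO serves as baseline.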

[16] = biological target: Bile acid receptor (Homo sapiens) (UniProt Q96RI1); experiment: ATG_FXR_TRANS: Attagene TRANS-FACTORIAL HepG2 Assay for Farnesoid X Receptor (FXR) (AID 2282979); conditions: HepG2 Attagene TRANS FXR-GAL4 reporter transcription;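 note: hits raise reporter mRNA above DMSO so AC50 marks FXR activation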
In short: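 Chimeric FXR-GAL4 activity in transiently transfected human HepG2 liver cells is scored as induction of reporter mRNA after 24 h of dosing. Detection uses RT-PCR with fluorescent labelling and capillary electrophoresis, with DMSO serving as baseline.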

[17] = ATG_VDRE_CIS: Attagene CIS-FACTORIAL HepG2 Assay for human Vitamin D Receptor Element (VDRE) (AID 2282968; active = hit-call score of the fitted dose curve at least 0.9, where 1 is the maximum; inactive = score below 0.9); conditions: HepG2 VDRE cis-reporter transcription, actives raise or lower the signal
In short: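 Transient MRTU transfection of HepG2, 24 h compound exposure. Readout: reporter transcripts via RT-PCR and capillary electrophoresis, fluorescence. Bidirectional fit vs DMSO.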

[18] = biological target: Estrogen-related receptor gamma (Homo sapiens) (UniProt P62508); experiment: ATG_ERRg_TRANS: Attagene TRANS-FACTORIAL HepG2 Assay for human Estrogen-Related Receptor gamma (ERRg) (AID 2282977); conditions: HepG2 Attagene TRANS reporter, ERRg transactivation;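 note: hits increase reporter signal over DMSO so potencies reflect activators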
In short: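 Exogenous NR-Gal4 chimera activity was assessed in HepG2 cells bearing transfected GAL4-UAS reporters. After 24 h dosing, total RNA underwent RT-PCR, fluorescent primer extension and HpaI digestion before capillary electrophoresis, with gain of signal scored against DMSO.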

[19] = biological target: Glucocorticoid receptor (Homo sapiens) (UniProt P04150); experiment: ATG_GR_TRANS: Attagene TRANS-FACTORIAL HepG2 Assay for human Glucocorticoid Receptor (GR) (AID 2282978); conditions: HepG2 Attagene TRANS GR reporter, mRNA transcription;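 note: activators score as hits since higher reporter transcript over DMSO is fitted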
In short: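 Measurement of GAL4-UAS-driven reporter mRNA in human HepG2 liver cells 24 h post-dosing, using RT-PCR with fluorescent labelling and capillary electrophoresis; the transfected constructs report exogenous NR-GAL4 chimera activity, fitted upward against DMSO.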

[20] = biological target: Nuclear receptor subfamily 1 group I member 3 (Homo sapiens) (UniProt Q14994); experiment: ATG_CAR_TRANS: Attagene TRANS-FACTORIAL HepG2 Assay for human Constitutive Androstane Receptor (CAR) (AID 2282969); conditions: HepG2 Attagene TRANS-FACTORIAL CAR reporter;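 note: activators raise reporter mRNA above DMSO so AC50 marks induction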
In short: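 Transiently transfected HepG2, multiplex TRANS reporters (CAR-Gal4 chimera driving GAL4-UAS reporter). 24 h dosing. Readout: reporter transcript by RT-PCR + capillary electrophoresis, fluorescence intensity; positive direction vs DMSO.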

Measured: AC50

Estrogen-related receptor gamma (Homo sapiens), sequence (P62508 whole entry, looked up, the tested form may be a part): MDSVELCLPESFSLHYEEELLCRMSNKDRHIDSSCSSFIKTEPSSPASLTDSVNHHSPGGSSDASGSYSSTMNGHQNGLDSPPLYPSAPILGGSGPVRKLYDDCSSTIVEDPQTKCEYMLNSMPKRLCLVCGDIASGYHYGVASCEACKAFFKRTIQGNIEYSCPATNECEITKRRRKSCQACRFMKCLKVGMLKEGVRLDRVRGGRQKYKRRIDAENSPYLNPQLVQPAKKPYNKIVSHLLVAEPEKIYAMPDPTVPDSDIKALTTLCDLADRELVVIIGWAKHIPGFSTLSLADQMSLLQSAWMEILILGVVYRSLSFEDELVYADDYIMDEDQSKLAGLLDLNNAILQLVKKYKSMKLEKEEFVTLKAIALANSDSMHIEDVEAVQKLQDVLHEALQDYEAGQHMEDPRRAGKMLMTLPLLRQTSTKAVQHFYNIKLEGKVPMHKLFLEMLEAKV
Oxysterols receptor LXR-alpha (Homo sapiens), sequence (Q13133 whole entry, looked up): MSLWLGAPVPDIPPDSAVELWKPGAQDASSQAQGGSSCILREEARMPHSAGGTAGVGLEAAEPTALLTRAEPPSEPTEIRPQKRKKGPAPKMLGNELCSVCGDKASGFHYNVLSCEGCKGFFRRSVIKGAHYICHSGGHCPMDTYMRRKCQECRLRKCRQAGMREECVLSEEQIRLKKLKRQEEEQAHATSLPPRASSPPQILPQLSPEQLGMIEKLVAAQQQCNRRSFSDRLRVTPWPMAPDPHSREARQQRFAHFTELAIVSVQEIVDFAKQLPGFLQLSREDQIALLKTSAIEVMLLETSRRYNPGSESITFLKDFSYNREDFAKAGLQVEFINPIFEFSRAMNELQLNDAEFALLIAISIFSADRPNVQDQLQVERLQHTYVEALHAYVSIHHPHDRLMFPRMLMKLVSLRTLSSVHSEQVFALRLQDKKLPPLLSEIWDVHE
Estrogen receptor (Homo sapiens), sequence (P03372 whole entry, looked up, the tested form may be a part): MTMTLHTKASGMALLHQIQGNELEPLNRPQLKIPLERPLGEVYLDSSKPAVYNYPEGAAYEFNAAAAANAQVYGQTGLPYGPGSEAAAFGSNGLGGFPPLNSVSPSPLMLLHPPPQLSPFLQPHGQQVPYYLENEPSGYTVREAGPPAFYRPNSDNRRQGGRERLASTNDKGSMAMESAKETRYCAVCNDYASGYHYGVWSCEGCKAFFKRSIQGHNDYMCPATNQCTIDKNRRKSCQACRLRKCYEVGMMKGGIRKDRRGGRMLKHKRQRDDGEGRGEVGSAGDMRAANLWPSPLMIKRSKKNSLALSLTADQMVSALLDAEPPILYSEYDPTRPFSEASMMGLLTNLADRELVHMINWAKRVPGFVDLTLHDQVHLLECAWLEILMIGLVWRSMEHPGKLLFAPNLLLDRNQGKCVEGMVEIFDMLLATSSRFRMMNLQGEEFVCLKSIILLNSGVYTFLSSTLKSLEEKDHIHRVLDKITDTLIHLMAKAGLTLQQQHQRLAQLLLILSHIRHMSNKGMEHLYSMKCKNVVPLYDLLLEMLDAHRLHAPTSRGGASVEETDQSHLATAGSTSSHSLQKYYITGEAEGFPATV
Transcriptional activator Myb (Homo sapiens), sequence (P10242 whole entry, looked up): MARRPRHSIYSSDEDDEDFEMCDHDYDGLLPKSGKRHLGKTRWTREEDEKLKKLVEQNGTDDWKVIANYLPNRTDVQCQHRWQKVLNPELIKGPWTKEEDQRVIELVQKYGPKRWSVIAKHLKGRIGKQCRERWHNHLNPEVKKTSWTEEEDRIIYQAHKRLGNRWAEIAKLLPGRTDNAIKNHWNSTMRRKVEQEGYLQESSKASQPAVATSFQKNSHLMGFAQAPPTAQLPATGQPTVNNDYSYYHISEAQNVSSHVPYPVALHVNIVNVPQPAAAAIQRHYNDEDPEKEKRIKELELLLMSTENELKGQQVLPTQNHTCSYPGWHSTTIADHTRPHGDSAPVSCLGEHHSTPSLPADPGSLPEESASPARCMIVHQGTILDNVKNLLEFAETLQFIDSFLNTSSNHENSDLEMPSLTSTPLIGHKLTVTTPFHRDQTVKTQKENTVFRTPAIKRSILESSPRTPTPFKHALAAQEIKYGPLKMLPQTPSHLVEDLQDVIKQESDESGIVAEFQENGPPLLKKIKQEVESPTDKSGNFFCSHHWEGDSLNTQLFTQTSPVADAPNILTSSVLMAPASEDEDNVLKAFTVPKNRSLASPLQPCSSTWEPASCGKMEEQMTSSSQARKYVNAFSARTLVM
X-box-binding protein 1 (Homo sapiens), sequence (P17861 whole entry, looked up): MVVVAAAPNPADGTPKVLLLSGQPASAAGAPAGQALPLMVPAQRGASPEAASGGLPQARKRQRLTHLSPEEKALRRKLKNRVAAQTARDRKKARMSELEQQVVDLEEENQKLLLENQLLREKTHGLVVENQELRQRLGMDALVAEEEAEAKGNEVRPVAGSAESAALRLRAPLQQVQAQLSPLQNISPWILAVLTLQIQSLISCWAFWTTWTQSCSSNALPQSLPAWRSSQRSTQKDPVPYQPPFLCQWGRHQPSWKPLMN
Hepatocyte nuclear factor 4-alpha (Homo sapiens), sequence (P41235 whole entry, looked up): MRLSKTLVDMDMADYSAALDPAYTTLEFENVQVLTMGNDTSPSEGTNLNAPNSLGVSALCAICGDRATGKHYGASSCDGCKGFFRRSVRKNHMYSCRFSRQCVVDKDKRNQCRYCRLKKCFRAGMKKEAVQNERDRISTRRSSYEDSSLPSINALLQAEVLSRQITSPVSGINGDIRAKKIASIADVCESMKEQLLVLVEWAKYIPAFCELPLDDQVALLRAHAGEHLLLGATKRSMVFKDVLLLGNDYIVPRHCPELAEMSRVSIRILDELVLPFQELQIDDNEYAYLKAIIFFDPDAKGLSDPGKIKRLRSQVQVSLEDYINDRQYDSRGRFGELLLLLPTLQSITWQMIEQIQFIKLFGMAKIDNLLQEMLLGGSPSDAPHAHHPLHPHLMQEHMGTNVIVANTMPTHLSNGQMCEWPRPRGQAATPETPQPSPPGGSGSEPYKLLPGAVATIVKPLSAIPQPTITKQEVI
Nuclear receptor subfamily 4 group A member 2 (Homo sapiens), sequence (P43354 whole entry, looked up, the tested form may be a part): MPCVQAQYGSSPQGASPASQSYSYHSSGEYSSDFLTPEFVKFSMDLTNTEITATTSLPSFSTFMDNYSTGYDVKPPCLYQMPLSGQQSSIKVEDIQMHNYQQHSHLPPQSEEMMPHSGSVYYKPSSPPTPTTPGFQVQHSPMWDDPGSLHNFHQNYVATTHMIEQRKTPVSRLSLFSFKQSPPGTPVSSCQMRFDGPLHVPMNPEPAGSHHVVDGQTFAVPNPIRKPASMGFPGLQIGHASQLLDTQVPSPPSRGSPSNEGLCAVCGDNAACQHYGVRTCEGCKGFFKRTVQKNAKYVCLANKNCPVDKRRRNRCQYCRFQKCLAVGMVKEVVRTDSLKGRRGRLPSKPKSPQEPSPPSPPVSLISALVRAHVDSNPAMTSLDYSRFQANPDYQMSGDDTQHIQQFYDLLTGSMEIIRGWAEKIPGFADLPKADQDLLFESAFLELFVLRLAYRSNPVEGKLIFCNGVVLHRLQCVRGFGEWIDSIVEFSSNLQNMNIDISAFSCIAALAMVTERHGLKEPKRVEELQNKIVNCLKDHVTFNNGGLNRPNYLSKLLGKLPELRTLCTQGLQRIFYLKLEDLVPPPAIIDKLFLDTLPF
Steroid hormone receptor ERR1 (Homo sapiens), sequence (P11474 whole entry, looked up, the tested form may be a part): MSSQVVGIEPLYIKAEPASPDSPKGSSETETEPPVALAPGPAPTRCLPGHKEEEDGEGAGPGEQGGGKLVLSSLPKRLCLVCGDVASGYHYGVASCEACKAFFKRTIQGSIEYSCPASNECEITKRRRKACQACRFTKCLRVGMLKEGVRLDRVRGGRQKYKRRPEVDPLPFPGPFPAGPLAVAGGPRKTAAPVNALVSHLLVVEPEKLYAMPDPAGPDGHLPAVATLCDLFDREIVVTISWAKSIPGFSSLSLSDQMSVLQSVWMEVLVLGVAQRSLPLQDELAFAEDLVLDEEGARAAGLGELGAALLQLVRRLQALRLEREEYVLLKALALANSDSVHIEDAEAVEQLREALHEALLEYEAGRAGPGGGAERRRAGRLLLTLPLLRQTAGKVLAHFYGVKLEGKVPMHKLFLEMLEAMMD
Oxysterols receptor LXR-beta (Homo sapiens), sequence (P55055 whole entry, looked up, the tested form may be a part): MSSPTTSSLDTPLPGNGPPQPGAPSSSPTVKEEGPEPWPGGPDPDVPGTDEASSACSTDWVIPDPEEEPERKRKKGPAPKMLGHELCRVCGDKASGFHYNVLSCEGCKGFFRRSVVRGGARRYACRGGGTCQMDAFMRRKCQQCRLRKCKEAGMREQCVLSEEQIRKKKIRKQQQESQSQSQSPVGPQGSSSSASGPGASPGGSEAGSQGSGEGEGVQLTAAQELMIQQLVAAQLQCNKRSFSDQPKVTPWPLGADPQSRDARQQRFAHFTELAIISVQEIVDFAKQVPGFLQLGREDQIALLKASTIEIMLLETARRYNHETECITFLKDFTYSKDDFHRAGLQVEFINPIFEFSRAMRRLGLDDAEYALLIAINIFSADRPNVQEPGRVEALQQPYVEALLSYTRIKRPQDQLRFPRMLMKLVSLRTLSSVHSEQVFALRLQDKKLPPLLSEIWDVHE
Bile acid receptor (Homo sapiens), sequence (Q96RI1 whole entry, looked up, the tested form may be a part): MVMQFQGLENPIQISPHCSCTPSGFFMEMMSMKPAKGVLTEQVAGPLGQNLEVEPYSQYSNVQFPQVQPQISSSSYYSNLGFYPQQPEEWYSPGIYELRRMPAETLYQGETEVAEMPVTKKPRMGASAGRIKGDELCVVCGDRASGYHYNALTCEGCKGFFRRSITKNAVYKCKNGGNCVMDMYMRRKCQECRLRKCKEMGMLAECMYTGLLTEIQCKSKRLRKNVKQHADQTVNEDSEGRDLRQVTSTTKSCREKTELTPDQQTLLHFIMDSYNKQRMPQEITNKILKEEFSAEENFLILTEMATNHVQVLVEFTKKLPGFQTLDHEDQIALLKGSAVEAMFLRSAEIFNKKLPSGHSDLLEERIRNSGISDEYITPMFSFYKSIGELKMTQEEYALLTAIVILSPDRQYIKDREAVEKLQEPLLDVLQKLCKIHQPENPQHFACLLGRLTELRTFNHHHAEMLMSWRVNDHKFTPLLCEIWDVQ

C=C[C@@]1(C)CC(=O)[C@]2(O)[C@@]3(C)[C@@H](O)CCC(C)(C)[C@@H]3[C@H](O)[C@H](OC(C)=O)[C@@]2(C)O1
inactive: [1] | [2] | [3] | [5] | [6] | [8] | [9] | [10] | [11] | [12]
active: [4] 2.1 µM | [7] 0.973 µM

C=CCCCCCCCCOC(C)=O
inactive: [1] | [2] | [4] | [13] | [5] | [14] | [15] | [16] | [8] | [11]

CCCCCOC(=O)CCCCC
inactive: [1] | [2] | [17] | [4] | [13] | [5] | [14] | [18] | [6] | [12]

CCCc1ccc(O)c(OC)c1
inactive: [1] | [2] | [3] | [4] | [5] | [12]

CCOC(=O)C1=NOC(c2ccccc2)(c2ccccc2)C1
inactive: [1] | [2] | [17] | [4] | [5] | [16] | [7] | [9] | [10] | [12]

C/C=C/C=C/CCCCCCCO
inactive: [1] | [2] | [5] | [19] | [16] | [6] | [7] | [8] | [11] | [12]
active: [17] 22.7 µM | [10] 100 µM

O=C1CCCN1C1CCCCC1
inactive: [1] | [2] | [17] | [20] | [4] | [5] | [14] | [18] | [16] | [12]

O=S(=O)(O)c1ccc(Nc2nc(Nc3ccc(C=Cc4ccc(Nc5nc(Nc6ccc(S(=O)(=O)O)cc6)nc(N(CCO)CCO)n5)cc4S(=O)(=O)O)c(S(=O)(=O)O)c3)nc(N(CCO)CCO)n2)cc1
not listed: [4] | [6] | [7] | [9] | [14] | [16] | [17] | [20]
inactive: all other assays above

Cc1c(C(=O)c2c[nH]n(C)c2=O)ccc(S(C)(=O)=O)c1C1=NOCC1
inactive: [1] | [2] | [17] | [5] | [14] | [19] | [7] | [8] | [10] | [11] | [12]

CC1=CC=C(C(C)C)CC1
inactive: [1] | [2] | [3] | [4] | [5] | [6] | [8] | [9] | [12]

CC(C=O)c1ccccc1 (stereo unspecified)
inactive: [1] | [2] | [4] | [5] | [15] | [16] | [8] | [9] | [10] | [11]
active: [17] 9.33 µM

Nc1nc(N)nc(-c2ccccc2)n1
not listed: [3] | [13] | [14] | [15] | [16] | [17] | [18]
inactive: all other assays above
